# Data reported in ChEMBL document CHEMBL3988442, “University of Dundee, Small-Polar-MMV Screening Library” (2021).
# In all, about 48,000 compounds went through this assay and about 13,000 (27%) showed an effect of 50% or more. The list shows a part of the results.
# Tested on: Wolbachia pipientis
# Assay: Anti-Wolbachia Cell-Based Screen
# Format: functional
# Design: scale not given: in the data most compounds retested in dose-response had high values
# Details: 5 µM
row,Structure (SMILES),Percent Effect [%]
1,CCCc1nnc(N2CCN(c3ccccc3F)CC2)o1,104.4
2,O=C(NCCNc1cccnc1)C(c1cccnc1)N1CCCC1 (configuration not stated),-8.824
3,O=C(CCc1ccc2c(c1)CCO2)Nc1nnn[nH]1,108.2
4,CSc1ccc(C(=O)C2CCCN(C(=O)CCn3cnnn3)C2)cc1 (configuration not stated),95.72
5,CCS(=O)(=O)N1CC[C@@H]2[C@H](COCC3CC3)CN(C)C(=O)[C@@H]2CC1,34.67
6,CC(C)(C)c1nc(CN2CCCC2Cn2cncn2)no1 (configuration not stated),86.44
7,CCOCCC(=O)N1CCCN(Cc2csc(CC)n2)CC1,-3.622
8,Cc1ccccc1N1CCCN(C(=O)CN2C(=O)OC[C@@H]2C(C)C)CC1,17.78
9,O=C(CN1CCOC(Cn2cccn2)C1)NCCc1ccc(F)cc1 (configuration not stated),-2.964
10,CCc1csc(CNC2CCN(c3ccc(C)cc3)CC2)n1,-9.18
11,COc1ccc(OC)c(CNCCc2cc(F)cc3c2OCOC3)c1,17.88
12,N#Cc1cccc(CN2CCN(Cc3cscn3)CC2)c1,-8.185
13,COc1ccc(CC(=O)N2CC(=O)NCC(C)(C)C2)cc1,81.26
14,CCN(C)C[C@@H]1CN(S(=O)(=O)c2cccc(C#N)c2)C[C@@H]1CO,-4.035
15,O=C(CCc1nccs1)N1CCN(c2ccc(Cl)cn2)CC1,142.1
16,CC(=O)N(Cc1ncc(C)o1)C1CCN(Cc2cc(C)on2)C1 (configuration not stated),118.6
17,CC(C)N(C)C[C@H]1OC[C@@H]2CCN(Cc3cccc(C#N)c3)C[C@@H]21.O=C(O)C(F)(F)F.O=C(O)C(F)(F)F,7.862
18,CC(C)(C)OC(=O)N1CCN(S(C)(=O)=O)C2(CCCCC2)C1,138.8
19,COc1nc2ccn(CCNc3cc(C)ccn3)c(=O)c2cc1C#N,-7.591
20,CN(CCC(=O)NC1CC1)Cc1ccc(Cl)s1,-12.79
21,Cc1ccc(C(=O)N2C[C@H]3CCC[C@@]3(COCc3ccncc3)C2)cn1.O=C(O)C(F)(F)F.O=C(O)C(F)(F)F,-7.119
22,CN(C(=O)C1CCOCC1)[C@@H]1CCC[C@@H](N2CCCC2)[C@@H]1O,75.81
23,CS(=O)(=O)N1C[C@@H]2COC[C@]2(CN2CCOCC2)C1.O=C(O)C(F)(F)F,2.768
24,Cc1cc(C(=O)NCC2(C(N)=O)CCOCC2)nn1C(C)(C)C,9.321
25,Cc1nn(C(C)C)c(C)c1S(=O)(=O)Nc1cccc(F)c1,2.276
26,O=C(COCc1ccccc1Cl)N1CCCC(n2cccn2)C1 (configuration not stated),1.04

row,Structure (SMILES),Percent Effect [%]
1,COc1ccc(C(=O)NCCCNc2ncccn2)c(OC)c1,-2.256
2,Cn1c(=O)[nH]c(=O)c2cc(C(=O)N3CCCC3C3CCCC3)cnc21 (configuration not stated),9.231
3,Cc1nc(N(C)C)nc(NCCc2ccccn2)c1C,85.61
4,O=C(CSCC1CC1)N1CCCC(c2nccn2Cc2ccncc2)C1 (configuration not stated),26.77
5,CCC(C)NC(=O)c1ccc(NC(=O)CCCn2cncn2)c(C)c1 (configuration not stated),-0.8579
6,O=C(Cc1csc(-c2nnc[nH]2)n1)N1CCCC1Cn1cccn1 (configuration not stated),1.097
7,CC(C)(C)OC(=O)N1CCC(NC2CCS(=O)(=O)C2)CC1 (configuration not stated),-18.26
8,CCc1nc(C2CCCN(c3ncc(Br)cn3)C2)no1 (configuration not stated),-4.032
9,COc1ccc2c(CN3CCCN(Cc4ccncc4)CC3)n[nH]c2c1,-3.33
10,COc1cc(N2C[C@H]3CN(CC(=O)N(C)C)C(=O)[C@H]3C2)ncn1,-6.391
11,CC(C)OCCN1CCC(N2CCN(C)C2=O)CC1,7.095
12,O=C1CC(NS(=O)(=O)c2ccc3ccccc3c2)CN1 (configuration not stated),96.97
13,CCOC(=O)C1CN(C(=O)C2CCOCC2)Cc2ncn(CC)c21 (configuration not stated),3.509
14,CCn1nc2c(cc1=O)CN(Cc1nc(-c3ccsc3)no1)CC2,-2.212
15,C=C(C)CN1CCC(NC(=O)Nc2cc(C(N)=O)ccc2OC)CC1,-10.13
16,O=C(CCn1cccn1)N1C[C@@H]2CC[C@H](C1)N(Cc1ccccn1)C2=O,2.815
17,Cc1ccc(-c2nc(CN3CCCC(Cn4cncn4)C3)co2)cc1 (configuration not stated),142.7
18,CS(=O)(=O)N1CCC(OCCCc2ccccc2)C1 (configuration not stated),-9.606
19,CC(C)c1ccc(CNC(C)c2ccc(S(C)(=O)=O)cc2)cc1 (configuration not stated),0.134
20,CCn1ccnc1CN(C)Cc1nc(Cc2cccc(F)c2)no1,17.71
21,CCc1nccn1-c1cncc(C2CCCN2Cc2ccccc2)n1 (configuration not stated),119.3
22,O=c1ccc2c([nH]1)CCN(S(=O)(=O)c1ccc3c(c1)CCCC3)C2,-15.49
23,CN(C)C(=O)CN1C[C@H]2CCN(Cc3ccccc3)CC[C@H]2S1(=O)=O.O=C(O)C(F)(F)F,-15.21
24,CN1CCN(Cc2ccccc2CNC(=O)c2cc(Br)ccc2F)CC1,-18.53
25,CN(C)C(=O)COC[C@]12COC[C@H]1CN(C1CCCC1)C2.O=C(O)C(F)(F)F,91.16
26,OCC1N(Cc2ccc(F)cc2)[C@H]2CC[C@]1(O)CC2 (some centres not stated),104.7
